Assay outcomes deposited in PubChem by National Center for Advancing Translational Sciences (NCATS).
Hits are enriched below; roughly 9.8% of the tested compounds scored in any of these assays.
HPGD inh = inhibitors of human 15-hydroxyprostaglandin dehydrogenase (HPGD); purified HPGD, NADH fluorescence kinetic, PGE2 substrate; Potency, µM, for the others: at the highest dose activity change, negative = inhibition, actives largely listed as inhibitors; hit rate 4.3% among 150,000; AID 894; active = well fitted inhibition curve with a large enough effect, not every such curve was filed as active; inconclusive = small, poorly fitted or top-dose-only effect, or another doubt; inactive = no such curve, though single readings can be large or run the other way; note: potency is the fitted concentration of half-maximal effect; % is set by controls: 0 for no effect and ±100 for the full control effect
Target sequence (P15428 whole entry, looked up): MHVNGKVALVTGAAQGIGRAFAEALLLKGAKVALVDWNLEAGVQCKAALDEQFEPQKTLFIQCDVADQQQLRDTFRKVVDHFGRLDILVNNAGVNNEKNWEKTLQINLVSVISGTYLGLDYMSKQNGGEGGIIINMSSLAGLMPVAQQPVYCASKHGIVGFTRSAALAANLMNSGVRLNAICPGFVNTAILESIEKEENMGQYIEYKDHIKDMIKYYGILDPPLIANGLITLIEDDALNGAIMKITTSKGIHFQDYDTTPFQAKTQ
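NADH formation kinetics: reaction with 30 uM PGE2 and 1 mM NAD+ (final), 20 nM enzyme, Tris-HCl pH 8 with Tween 20, after 15 min compound preincubation at room temperature. Fluorescence change, last versus first of five reads.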
KDM4E inh = blocks human JMJD2E demethylase activity | B2RXH2 | JMJD2E catalytic domain, FDH-coupled NADH fluorescence (FDH is formaldehyde dehydrogenase) | Potency, µM (titrated, usually from 57.1 µM), without a hit: top-dose activity change, negative = inhibition, hits mostly inhibitors | hit rate 1.6% among 230,000 | AID 2147; active = well fitted inhibition curve with a large enough effect, not every such curve was filed as active; inconclusive = small, poorly fitted or top-dose-only effect, or another doubt; inactive = no such curve, though single readings can be large or run the other way;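 note: potency is the fitted concentration of half-maximal effect; 0% = wells with enzyme and -100% = buffer wells without enzyme; nearly all actives have a fitted effect of over 50% in size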
Target sequence (B2RXH2 1-337 limits assumed): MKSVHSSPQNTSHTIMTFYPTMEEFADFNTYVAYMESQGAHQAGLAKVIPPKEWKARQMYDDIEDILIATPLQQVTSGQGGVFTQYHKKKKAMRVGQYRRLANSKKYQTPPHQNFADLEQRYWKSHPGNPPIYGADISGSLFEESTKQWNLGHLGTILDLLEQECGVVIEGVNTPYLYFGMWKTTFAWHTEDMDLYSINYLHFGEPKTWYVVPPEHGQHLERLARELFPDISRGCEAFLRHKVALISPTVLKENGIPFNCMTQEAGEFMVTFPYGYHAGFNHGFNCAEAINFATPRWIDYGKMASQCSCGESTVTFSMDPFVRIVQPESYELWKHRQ
HTT aggregate = inhibitors of mutant huntingtin aggregate formation in PC12 cells. PC12 HttQ103-GFP aggregates, Acumen cytometry, 40 h. Potency, µM (doses to about 46.1 µM), for inactives: at the top dose activity change, negative = inhibition, usual class: inhibitors. hit rate 1.1% among 220,000; note: potency is the fitted concentration of half-maximal effect; % is set by controls: 0 for no effect and ±100 for the full control effect; nearly all actives have a fitted effect of over 60% in size
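Steps: seed 1500 PC12 HTTQ103-GFP cells/well; add tebufenozide, 100 nM final; add compound titration; add ATPLite reagent; quantify GFP aggregates by laser scanning cytometry.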
ALDH1A1 block = inhibitors of human aldehyde dehydrogenase 1A1; P00352; Purified ALDH1A1, NADH fluorescence, propionaldehyde substrate; Potency, µM (highest dose often 75.3 µM), inactives show at the highest dose activity, negative = inhibition, hits mostly inhibitors; hit rate 7.3% among 220,000; AID 1030; active = well fitted inhibition curve with a large enough effect, not every such curve was filed as active; inconclusive = small, poorly fitted or top-dose-only effect, or another doubt; inactive = no such curve, though single readings can be large or run the other way;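 note: potency is the fitted concentration of half-maximal effect; plate controls were no enzyme wells and a reference inhibitor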
HTT cytoprotect = protects HTT-Q103 PC12 cells, measured by ATP. PC12 HTT-Q103 induced, cytoprotection, ATP luminescence, 40 h. Potency, µM (doses to about 56.4 µM), without a hit: cytoprotection (ATP increase), usual class: activators. hit rate 0.14% among 230,000; note: potency is the fitted concentration of half-maximal effect; % of control where 0% means no effect; nearly all actives have a fitted effect of over 45% in size
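Huntington model: PC12 line, ecdysone-inducible HTTQ103 exon1–GFP, tebufenozide 100 nM. Test articles in a dose series. Endpoint luminescence from cellular ATP.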
CBFb RUNX1 block = blocks binding between human CBF-beta and RUNX1; Q01196+Q13951; AlphaScreen CBFb-His/RUNX1-biotin binding, biochemical; Potency, µM (series often up to 59.8 µM), for inactives: top-dose activity, negative = inhibition, hits mostly inhibitors; 230,000 tested, under 10 active; note: % of control where 0% means no effect
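Bead-based AlphaScreen assay; binding partners His-tagged CBF-beta and biotinylated RUNX1 at 30 nM each. Compound exposure 15 min after a 20-min protein preincubation; bead step 90 min; all steps at room temperature.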
An asterisk follows results filed as active; u = inconclusive; x = no result shown; [ ] = another dose, or the depositor's remark. Unless noted, calls come from the whole dose curve; as a rule, active = well fitted curve in the direction sought with a large enough effect; inconclusive = small, poorly fitted or top-dose-only effect, or another doubt; inactive = no such curve, though single readings can be large; an effect the other way counts as inactive or inconclusive.

SMILES	HPGD inh	KDM4E inh	HTT aggregate	ALDH1A1 block	HTT cytoprotect	CBFb RUNX1 block
CC[C@H](C)[C@H](NC(=O)[C@H](Cc1ccccc1)NC(=O)[C@H](C)NC(=O)[C@H](CC(=O)O)NC(=O)[C@H](CCCCN)NC(=O)[C@H](CO)NC(=O)[C@@H]1CCCN1C(=O)[C@@H]1CCC(=O)N1)C(=O)NCC(=O)N[C@@H](CC(C)C)C(=O)N[C@@H](CCSC)C(N)=O	x	x	x	x	x	22.4%
O=S(=O)(c1ccccc1)N1CCC2(CCCN(Cc3nccs3)C2)CC1	-2.9%	x	x	u	10.2%	x
O=C(c1ccc(COc2ccccc2Br)o1)N1CCCCCC1	14.1µM*	-6.6%	-13.6%	15.8µM*	-16.7%	-0.7%
C=CCCC(=O)Nc1nc(C)c(-c2csc(Nc3ccccc3OC)n2)s1	-19.2%	u	17.8µM*	-10.2%	-93.1%	-16.7%
CN1CCN(CCCN)CC1	2.5%	x	x	16.1%[13.5 µM]	-5.8%[10 µM]	x
CC1=NN(c2ccccc2)C(=O)/C1=C/C=C/c1ccccc1	-11.2%	-2.9%	u	u	x	-10.3%
O=C(NCC1CCN(S(=O)(=O)c2ccccc2)CC1)Nc1ccc(F)cc1	x	-2.3%	22.9%[9.22 µM]	u	9.4%[10 µM]	16.0%
C=CCc1cccc(/C=N/NC(=O)c2ccccc2OC)c1O	x	31.6µM*	u	3.4%	-124.1%	-0.1%
COc1ccc(OC)c(C2CC(=O)N3CN(c4ccc(C)c(Cl)c4)CSC3=C2C#N)c1 (stereo not given)	u	u	-9.6%	7.94µM*	-7.2%	-3.7%
CCOc1ccc(NC(=O)c2ccc(CNc3c(N4CCCC4)c(=O)c3=O)cc2)cc1	x	8.4%	-7.5%[9.22 µM]	x	-11.3%[10 µM]	5.4%
CCOC(=O)c1sc(NC(=O)CSC(=S)N2CCN(C)CC2)nc1C	x	-4.9%	8.3%[9.22 µM]	x	9.3%[10 µM]	6.1%
Cc1cc(C(=O)COc2cccnc2[N+](=O)[O-])c(C)n1-c1ccccc1	-5.2%	-7.1%	u	20µM*	-14.1%[10 µM]	u
CC(NCc1ccc(S(N)(=O)=O)cc1)C(=O)Nc1cccc(Cl)c1 (stereo not given)	x	1.7%	-12.2%[9.22 µM]	x	26.0%[10 µM]	3.6%
Cc1cc(C)nc(SCc2nnc(SCC(=O)Nc3nc(-c4ccccc4)cs3)n2C)n1	-23.3%	-0.5%	15.8%	-9.9%	-8.6%[10 µM]	2.0%
O=C(C1CCC(CNS(=O)(=O)c2cccc3cccnc23)CC1)N1CCc2ccccc21 (stereo not given)	u	-12.4%	u	1.26µM*	-43.1%	-6.7%
NC(=O)c1cc(Cc2ccccc2)sc1NC(=O)c1ccco1	28.2µM*	u	-10.6%	17.8µM*	9.1%[10 µM]	12.9%
CCOC(=O)c1c(NC(=O)c2cccs2)sc(C(=O)N(C)C)c1C	15.8µM*	-5.8%	8.7%	22.4µM*	-11.6%	0.5%
Cc1cc(CC(C)C)n(-c2nc3ccccc3c(=O)n2OCc2ccccc2)n1	-10.6%	5.5%	-24.1%	5.3%	-12.8%	4.4%
CC[n+]1c(C)n(C)c2cc(S(=O)(=O)N(C)C)ccc21	x	10µM*	-6.2%[9.22 µM]	2.1%	19.7%[10 µM]	7.5%
Cn1c(=O)[nH]c(=O)c2c1nc(Sc1nc3ccccc3s1)n2Cc1ccccc1	-3.8%	-1.6%	-18.1%	15.8µM*	-27.8%	-8.8%
O=C(O)CCC(=O)Nc1ccc(C(=O)N2CCCCC2)cc1	0.708µM*	6.3%	29.5%	-5.9%	-11.0%	2.4%
COc1ccc(C(c2nnnn2Cc2ccccc2)N2CCN(c3ccccc3)CC2)cc1 (stereo not given)	-12.2%	-7.2%	-4.2%	-3.0%	8.4%[10 µM]	-11.1%
CCOc1ccc(OCC)c(NC(=O)CN2CCN(c3cc(C)ccc3C)CC2)c1	-20.7%	-1.5%	-29.5%	3.55µM*	4.8%	1.2%
CN(Cc1cc(Br)cc(Br)c1N)C1CCCCC1	-10.1%	-0.2%	u	1.6%	-60.2%	u
CCOC(=O)c1c(NC(=O)C2C3C=CC(CC3)C2C(=O)O)sc(C)c1CC (stereo not given)	-16.4%	-11.2%	6.3%	-1.2%	x	6.2%
SMILES	HPGD inh	KDM4E inh	HTT aggregate	ALDH1A1 block	HTT cytoprotect	CBFb RUNX1 block
COc1ccc(NC(=S)NC(NC(=O)c2cccc(Cl)c2)C(Cl)(Cl)Cl)c([N+](=O)[O-])c1 (stereo not given)	-12.5%	7.2%	28.2µM*	17.8µM*	17.6%[10 µM]	-13.2%
CC(=O)Nc1ccc(S(=O)(=O)NCC2CCC(C(=O)N3CCCCCC3)CC2)cc1 (stereo not given)	7.08µM*	5.4%	10.5%	22.4µM*	-19.1%	3.5%
CCC(OC(=O)CN1C(=O)C(=O)c2ccccc21)C(=O)Nc1ccc(S(N)(=O)=O)cc1 (stereo not given)	x	-2.6%	-11.3%	0.0891µM*	-14.9%	2.9%
Cc1cccc(N2CN=C3SCC(=O)N3C2)c1	x	-0.5%	0.0%[9.22 µM]	-2.0%	-5.9%[10 µM]	-5.1%
CCc1ccc(OCc2nc(-c3ccccn3)no2)c(Br)c1	28.2µM*	-5.8%	2.8%	-0.1%	-10.8%[10 µM]	u
CCN1C(=O)/C(=C/C=C2/Sc3ccc4ccccc4c3N2CCO)SC1=S	-9.9%	3.0%	0.0%	-2.7%	x	-7.9%
COc1ccc(NC(=O)c2cn(-c3ccccc3)nc2-c2ccncc2)cc1	x	-28.1%	15.1%	0.4%	-55.2%	-3.4%
COc1cc(C=O)ccc1OS(=O)(=O)c1ccccc1[N+](=O)[O-]	17.8µM*	5.0%	8.8%	8.91µM*	11.0%[10 µM]	-10.4%
CC(=O)c1cccc(NC(=S)Nc2ccn(Cc3cccc4ccccc34)n2)c1	x	-15.1%	-6.9%	0.794µM*	x	-21.7%
COC(=O)c1ccc(CSc2nnnn2-c2ccccc2)o1	-21.1%	0.5%	5.7%	7.08µM*	-21.8%	0.8%
COc1ccc(NCC(=O)N/N=C/c2c(C)nn(Cc3ccccc3)c2Cl)cc1	u	u	-29.3%	15.8µM*	-2.7%[10 µM]	-2.0%
CC1=CC(C)(C)Nc2ccc(C)cc21	u	14.1µM*	2.4%	u	-6.5%	u
CCOC(=O)N1CCc2c(sc(NC(=O)c3ccc(Cl)s3)c2C(N)=O)C1	31.6µM*	u	11.9%	18.9µM*	-3.5%	5.1%
Cc1noc(C)c1-c1ccc2ncnc(NCc3ccccc3)c2c1	u	u	x	u	-58.1%	x
CN(C)CCCc1cc(C(=O)Nc2ccc(-c3ccncc3)cc2)ccc1O	-25.4%	-3.6%	x	u	u	u
CC(=O)c1ccc(-c2ccc(C(=O)N3CCCc4ccccc43)o2)cc1	x	u	-7.0%	u	16.4%[10 µM]	-7.8%
Cc1coc(C)c1C(=O)CC1(O)C(=O)Nc2cc(Cl)cc(Cl)c21 (stereo not given)	-4.0%	-5.1%	6.7%	3.16µM*	-2.8%	10.1%
S=c1nc[nH]c2c1cnn2-c1ccccc1	x	-3.0%	-0.9%[9.22 µM]	3.16µM*	-13.3%[10 µM]	9.0%
COC(=O)C1(C(=O)OC)CC(CO)C(=O)[C@H]1c1ccccc1 (stereo not given in full)	-3.2%	0.9%	x	15.9%	u	-2.4%
CC(=O)c1ccc(-c2cccc(C3C4C=CCCC4(C)C(=O)N3Cc3ccccc3)c2)cc1 (stereo not given)	x	x	x	x	x	-4.9%
CC1CCCC(C)N1C(=C(Cl)Cl)C(=C1SCCS1)[N+](=O)[O-] (stereo not given)	x	-0.3%	-21.0%	u	-23.5%	u
